In the library only some 2.2% were active in any assay of this set; here they are far more common.
IEC-6 tox = IEC-6 cytotoxicity, counter-screen for KLF5 inhibitors | luminescence viability | inhibition, % at 5 µM | hit rate 0.78% among 290,000; in the data active = inhibition above about 22%;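 also: 0% = plate median of test compound wells and 100% = cytotoxic reference compound wells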
APP transl inh = APP translation inhibition; SH-SY5Y APP 5'UTR-luciferase reporter, luminescence; inhibition, % at 2 µM; hit rate 0.82% among 190,000; AID 1285;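 active = inhibition above a set limit, derived from the sample mean plus 3 SD, cut at about 45% in these data; inconclusive = one replicate passes the limit while the other fails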
Ba/F3 V617F tox = loss of viability in JAK2V617F-driven Ba/F3 cells. Ba/F3 EpoR-JAK2V617F viability, ATP luminescence. inhibition, % at 5.6 µM. hit rate 1.1% among 220,000. AID 1446;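 active = inhibition above the campaign mean plus 3 SD over all tested compounds, cut at about 24% in these data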;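 also: cytokine-independent growth of Ba/F3 cells driven by EpoR plus mutant JAK2; 0% = DMSO-treated cells and 100% = JAK inhibitor I control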
BaF3 tox = reduces parental Ba/F3 cell viability, JAK2V617F counter-screen. CellTiter-Glo ATP luminescence. inhibition, % at 5.6 µM. AID 1486. hit rate 1.1% among 220,000;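 active = inhibition above a per-campaign cutoff, the mean inhibition of all tested compounds plus 3 SD, cut at about 27% in these data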;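 also: 0% = DMSO wells and 100% = JAK Inhibitor I control wells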
aSyn 5UTR inh = 5' untranslated region of α-synuclein, MLPCN primary screen; inhibition, % (tested at 7.5 µM); alpha-synuclein 5'UTR reporter, inhibitor activity; hit rate 0.82% among 300,000; in the data active = inhibition above about 60%; inconclusive = no clear call, values can overlap the other calls;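 also: H4 neuroglioblastoma cells stably carrying SNCA 5'UTR luciferase fusion; 0% = DMSO wells and 100% = positive control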
KLF5 inh = kruppel-like factor 5 inhibition | DLD-1 KLF5 promoter-luciferase reporter, luminescence | inhibition, % at 5 µM | hit rate 0.23% among 290,000 | AID 1700;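 active = inhibition above a per-plate limit of that plate's mean compound inhibition plus 3 SD, cut at about 60% in these data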;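 also: 0% = DMSO wells and 100% = LY294002 at 200 µM; higher means less KLF5 promoter-driven luciferase light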
* = called active by the depositor; ? = inconclusive; / = no result shown.

SMILES	IEC-6 tox	APP transl inh	Ba/F3 V617F tox	BaF3 tox	aSyn 5UTR inh	KLF5 inh
CN1CCN(S(=O)(=O)c2ccc(N3CCN(C(c4ccccc4)c4ccccc4)CC3)nc2)CC1	-2	-20	1	4	0	3
COc1cccc(-c2cc(=O)c3cc(NC(=O)c4ccccc4)ccc3[nH]2)c1	5	87*	-2	5	82*	-14
O=C(Nc1nccs1)c1cn2ccccc2n1	7	/	6	6	65*	-31
COC(=O)Nc1nc2ccc(C(=O)c3cccs3)cc2[nH]1	/	/	/	/	53	/
CC(C)c1ccc(NC(=O)CSc2n[nH]c(=O)n2C2CC2)cc1	0	/	/	/	17	-8
CCc1nc2ccccc2c(C(=O)OCC(=O)N2CC(C)OC(C)C2)c1C (stereo not given)	/	/	/	/	11	/
CC(=O)Nc1c(NCC(C)C)c2ccccc2oc1=O	2	-19	-3	5	17	-2
COc1ccc(C(=O)Nc2ccc(C)cn2)c(OC)c1	-4	-24	1	6	115*	54
N=c1c2c(-c3ccccc3)c(-c3ccccc3)n(Cc3ccco3)c2ncn1Cc1ccccc1	3	-3	0	1	17	-3
COC(=O)c1sc(S(=O)(=O)N2CCCCC2C(=O)O)c(C(=O)OC)c1C (stereo not given)	1	59*	-3	2	-3	-45
CCOC(=O)C1=C(N)n2c(s/c(=C\c3cccs3)c2=O)=C(C(=O)OCC)C1c1cccs1 (stereo not given)	18	3	42*	54*	29	6
Oc1ccc(/C=N/Nc2nc(N3CCCCCC3)nc(N3CCCCCC3)n2)c(O)c1	0	5	47*	34*	21	-11
Cc1ccc(C2(O)CN(c3ccccc3)C3=[N+]2CCS3)cc1 (stereo not given)	2	-22	6	23	-12	-16
Cc1cc(NC(=O)c2ccccc2)c(Cl)cc1N	-4	/	-4	-3	64*	-4
Cn1c(SCn2nnc3ccccc3c2=O)nc2ccccc2c1=O	-5	2	-4	-2	-11	-14
CCN(CC)CCNc1cc(C)nc2c1C(=O)C(=O)C=C2N1CCCCC1	11	67*	7	-6	81*	-5
C/C(=N\NC(=O)c1cc(-c2cccnc2)nc2ccccc12)c1ccc(O)cc1O	3	66*	-1	5	105*	3
O=[N+]([O-])c1cc(Cl)c2cccnc2c1O	-4	8	0	6	1	2
COc1ccc(-c2cc(=O)c3ccccc3o2)cc1	/	/	/	/	-216	/
CCOC(=O)c1[nH]c2ccc(Cl)cc2c1NC(=O)c1nonc1C	-4	2	-2	0	-11	-16
Nc1ccc2nn(-c3ccccc3)nc2c1	-2	-93	-4	1	/	-11
CCc1n[n+](CC(=O)c2ccccc2)c(N)s1	2	-142	-2	4	/	40
O=c1c(/C=N/Nc2ccccc2)c(Sc2nnnn2-c2ccccc2)nc2ccccn12	2	75*	2	4	/	-30
CC(C)CC(C(=O)OCC(=O)c1c(N)n(C)c(=O)n(C)c1=O)N1C(=O)C2CC=CCC2C1=O (stereo not given)	-7	17	-3	-3	2	-39
CC(=O)Nc1sc(C)c(C)c1C(=O)OCC(=O)N(CC(C)C)c1c(N)n(Cc2ccccc2)c(=O)[nH]c1=O	/	/	/	/	77*	/
SMILES	IEC-6 tox	APP transl inh	Ba/F3 V617F tox	BaF3 tox	aSyn 5UTR inh	KLF5 inh
CCCCC(=O)Nc1ccc(C(=O)N2CCN(c3ccccc3OC)CC2)cc1	-1	69*	7	11	-40	-45
O=C(c1nn2c(C(F)(F)F)cc(-c3cccs3)nc2c1Br)N1CCCc2ccccc21	0	-12	1	7	82*	-16
CN1/C(=C\C=N\NC(=O)c2ccccc2Br)C(C)(C)c2ccccc21	6	4	54*	62*	9	-17
C#CCn1cc[n+](CC(=O)N(C)C)c1	2	-5	-4	3	0	-31
COc1ccc(N=c2cc(-c3ccc(OC)cc3)oc3ccccc23)cc1	1	3	2	5	-32	-79
CC(C)C(=O)Nc1ccc(C(=O)N/N=C/c2cc(Br)cc(Br)c2O)cc1	0	46*	3	5	8	-36
O=S(Cc1ccc(Br)cc1)Cc1nnc(SCc2ccc(Br)cc2)n1-c1ccccc1 (stereo not given)	7	15	15	34*	10	17
COc1ccc(-c2sc3ccc(N4CCOCC4)cc3c2-c2ccc(OC)c(F)c2)cc1	-4	/	/	/	-8	8
O=C(NCC1CCCO1)c1ccc(NC(=O)c2cccc(Cl)c2)cc1 (stereo not given)	/	/	/	/	6	/
O=C(Nc1nnc(-c2ccccc2)o1)C1CCCN1S(=O)(=O)c1cccs1 (stereo not given)	/	/	/	/	-11	/
CCOC(=O)C1=C(Cc2ccc(C)cc2)C(=O)c2ccccc2C1=O	1	0	1	5	-65	-26

Assay outcomes deposited in PubChem BioAssay by several laboratories.
